Test results taken from PubChem BioAssay AID1259418 (Broad Institute, 2018).
Among all 3,400 compounds or so, about 840 (25%) were called active. Inconclusive results (about 11%) are left out. These entries were drawn from the full list. Entries with a potency or affinity are not part of this list. Unmarked numbers belong to inactive results.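 How the source made its calls: active means fitted half-maximal concentration of signal decrease at or below twice the sample's top tested concentration; inconclusive means flat curve between -70 and -30 percent, or poor fit; inactive means flat within 30 percent, signal rise, or potency above limit.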

Test: T. gondii growth inhibition with IFN-gamma, dose response, cell-based, ME49Luc, HeLa, luciferase, 72 h (AID 1259418)
Conditions: T. gondii ME49Luc in IFN-y HeLa, active compounds read low, -100% = high-dose IFN-γ control wells; at 19.5 µM unless noted
With `O=C(CC1N=C2c3ccccc3N=C(SCc3cc(=O)n4cc(Cl)ccc4n3)N2C1=O)NCc1ccccc1` (stereo unspecified) the max activity was 8.94%. With `Cc1ccc(-c2coc(-c3ccc(NC(=O)c4ccco4)cc3)n2)c(C)c1` the max activity was 11.6%. `CCOc1ccc(-c2nc(CSc3nc4c(c(=O)[nH]3)CN(C(C)C)CC4)c(C)o2)cc1OC` showed a max activity of 21% [at 2.6 µM]. `COc1ccc(CNC(=O)CCC2N=C3c4ccccc4N=C(SCc4ccccc4F)N3C2=O)cc1` (stereo unspecified) showed a max activity of -23.7% [at 0.35 µM]. For `O=C(CCC1N=C2c3ccccc3N=C(SCc3ccccc3F)N2C1=O)NCCc1ccccc1` (stereo unspecified), the max activity was 25.3% [at 0.16 µM]. Compound `COc1ccc(CNC(=O)CCC2N=C3c4ccccc4N=C(SCc4ccc(Cl)cc4)N3C2=O)cc1` (stereo unspecified) has a max activity of -5.19% [at 0.68 µM]. In the case of `O=C(CCC1N=C2c3ccccc3N=C(SCc3ccccc3F)N2C1=O)NCc1ccc(F)cc1` (stereo unspecified), the max activity is reported as 12.5% [at 1.35 µM]. For `CCc1c(C)sc2c1CCN(Cc1nc(-c3ccccc3Cl)oc1C)C2c1ccccc1` (stereo unspecified), the max activity was 11.5% [at 10 µM]. With `CCc1ccc2c(c1)cc(S(=O)(=O)c1ccccc1)c(=O)n2CC(=O)NC(C)CC` (stereo unspecified) the max activity was -8.4%. Compound `Cc1ccc(-c2nc(Cn3nnc(-c4nc(-c5ccncc5)no4)c3C)c(C)o2)cc1` has a max activity of 8.58% [at 10 µM]. Work on `CCc1c(C)sc2c1CCN(Cc1nc(-c3ccc(OC)cc3OC)oc1C)C2c1ccccc1` (stereo unspecified) yielded a max activity of 15.7%. With `CCc1c(C)sc2c1CCN(Cc1nc(-c3ccccc3C)oc1C)C2c1ccccc1` (stereo unspecified) the max activity was 25.6% [at 5 µM]. For `O=C(c1cccc(F)c1)N1CC(=O)N2[C@@H](CO)[C@H](c3ccc(/C=C/c4ccccc4)cc3)[C@@H]2C1`, the max activity was 14.7% [at 5 µM]. For `CCC(=O)N1CC(=O)N2[C@H](CO)[C@H](c3ccc(C#CCC(C)C)cc3)[C@H]2C1`, the max activity was 9.28% [at 10 µM]. `CCC(=O)N1CC(=O)N2[C@@H](CO)[C@@H](c3ccc(C#CCC(C)C)cc3)[C@@H]2C1` gave a max activity of 22.8% [at 10 µM]. In the case of `CC(C)CC#Cc1ccc([C@H]2[C@@H](CO)N3C(=O)CN(C(=O)c4cccc(F)c4)C[C@@H]23)cc1`, the max activity is reported as 19.1% [at 10 µM]. `CCC(=O)N1CC(=O)N2[C@@H](CO)[C@H](c3ccc(C#CCC(C)C)cc3)[C@@H]2C1` showed a max activity of 20.4% [at 10 µM]. With `CCc1ccc(CNc2nc(-c3ccc(OC)cc3)nc3ccccc23)cc1` the max activity was -7.47% [at 0.16 µM]. In the case of `COc1ccccc1NC(=O)N1CCN(Cc2nc(-c3cccc(Cl)c3)oc2C)CC1`, the max activity is reported as 15.9% [at 1.35 µM]. In the case of `COc1ccc(NC(=O)Nc2ccc(-c3nc(-c4ccccc4)co3)cc2)cc1OC`, the max activity is reported as 91.2%. In the case of `O=C(Cc1cccc(F)c1)N1CCC2(CC1)Nc1ccccc1-n1cccc12`, the max activity is reported as 9.66% [at 10 µM]. In the case of `COc1cc(NC(=O)Nc2ccc(-c3nc(-c4ccccc4)co3)cc2)cc(OC)c1OC`, the max activity is reported as 43.1%. `CCc1ccc2c(c1)cc(S(=O)(=O)c1ccccc1)c(=O)n2CC(=O)N1CCCCC1` showed a max activity of 9.02% [at 0.16 µM]. For `CC(c1cc2ccccc2s1)N(O)C(N)=O` (stereo unspecified), the max activity was 22.5%. For `Cc1ccc2c(c1)cc(S(=O)(=O)c1ccccc1)c(=O)n2CC(=O)NCc1ccc(F)cc1`, the max activity was 3.98% [at 10 µM]. With `COc1ccc(-c2nc(Cn3nnc(-c4nc(-c5ccc(Cl)c(F)c5)no4)c3C)c(C)o2)cc1` the max activity was -11.8% [at 10 µM]. Work on `CCN1C(=O)CCc2cc(NC(=O)Cc3cccs3)ccc21` yielded a max activity of -9.98% [at 0.35 µM]. `Cc1ccc(-c2coc(-c3ccc(NC(=O)Nc4ccc(C)c(C)c4)cc3)n2)cc1` gave a max activity of 12% [at 2.6 µM]. Compound `CCN1C(=O)CCc2cc(NC(=O)c3cccc(C#N)c3)ccc21` has a max activity of -7.75% [at 0.16 µM]. `N#Cc1cccc(C(=O)N2CCC3C2CC(=O)N3Cc2ccncc2)c1` (stereo unspecified) showed a max activity of 25.6%. With `Cc1oc(-c2ccccc2)nc1Cn1nnc(-c2nc(-c3cccc(F)c3)no2)c1C` the max activity was 9.95%. `COc1ccc2c(c1)NC1(CCN(C(=O)Cc3ccccc3)CC1)c1cccn1-2` showed a max activity of 5.44% [at 0.35 µM]. In the case of `CCOc1ccc(NC(=O)COc2nc(CC)nc3ccccc23)cc1`, the max activity is reported as 16% [at 10 µM]. Work on `Cc1ccc(S(=O)(=O)Nc2ccc3c(c2)C(=O)N([C@H](C)CO)C[C@H](C)[C@H](CN(C)Cc2ccc(C(F)(F)F)cc2)O3)cc1` yielded a max activity of 19.4% [at 10 µM]. Compound `CCOc1ccc(-c2nc3c(s2)CN(S(=O)(=O)c2ccccc2Cl)CC3)cc1` has a max activity of 22.6%. `O=C(c1cccc(F)c1)N1CCC2(CC1)Nc1ccc(Cl)cc1-n1cccc12` showed a max activity of 9.53% [at 0.68 µM]. With `CCOc1ccccc1NC(=O)CN1CCC2(CC1)N=C(c1ccc(F)cc1)C(=O)N2` the max activity was 13%. In the case of `Cc1nc(CCNC(=O)[C@H]2CCCN2S(=O)(=O)c2cccc(Cl)c2)cs1`, the max activity is reported as -9.1% [at 0.35 µM]. In the case of `CCOc1ccc(-c2nc(CN(c3ccc(OC)cc3)S(=O)(=O)c3ccc(C)cc3)c(C)o2)cc1`, the max activity is reported as 8.75% [at 1.35 µM]. Compound `Cc1ccc2c(c1C)-n1cccc1C1(CCN(C(=O)Cc3ccccc3)CC1)N2` has a max activity of 4.08% [at 0.68 µM]. In the case of `CCOc1ccc(-c2nc(CN(c3ccccc3)S(=O)(=O)c3cccs3)c(C)o2)cc1OC`, the max activity is reported as -33.6% [at 10 µM]. Compound `CCOc1ccc(-c2nc(CN(c3ccc(C)cc3)S(=O)(=O)c3cccs3)c(C)o2)cc1OC` has a max activity of 101% [at 10 µM]. For `COc1ccccc1NC(=O)N1CCc2nc(-c3ccc(OC)c(OC)c3)sc2C1`, the max activity was 6.68% [at 0.16 µM]. Work on `C[C@]12CCC3=C4CCC(=O)C=C4CC[C@H]3[C@@H]1CC[C@@]2(O)CC#N` yielded a max activity of 15.3%. In the case of `Cc1ccc(N2CCC[C@]3(C(=O)O)CN(CCN(C)C)C[C@H]3C2)nn1`, the max activity is reported as 40.3%. `Cc1cccc(N2CCN(C(=O)c3ccc(-c4csc(C5CC5)n4)cc3)CC2)c1C` showed a max activity of -9.59% [at 0.35 µM]. Compound `COc1ccc(NC(=O)CN2CCC3(CC2)N=C(c2ccc(C)cc2)C(=O)N3)c(OC)c1` has a max activity of -8.99% [at 5 µM]. `COc1ccccc1NC(=O)CN1CCC2(CC1)N=C(c1cccc(C)c1)C(=O)N2` showed a max activity of 13.7% [at 0.35 µM]. Compound `COc1cccc(NC(=O)CN2CCC3(CC2)N=C(c2cccc(Cl)c2)C(=O)N3)c1` has a max activity of -20.4% [at 0.68 µM]. Compound `Cc1ccccc1NC(=O)CN1CCC2(CC1)N=C(c1cccc(Cl)c1)C(=O)N2` has a max activity of -14.5%. With `CSc1cccc(NC(=O)CN2CCC3(CC2)N=C(c2cccc(F)c2)C(=O)N3)c1` the max activity was 27.3%. For `Cc1ccc(C2=NC3(CCN(CC(=O)Nc4ccc(Cl)cc4)CC3)NC2=O)cc1`, the max activity was 19.9% [at 1.35 µM]. `CSc1cccc(NC(=O)CN2CCC3(CC2)N=C(c2ccc(Cl)cc2)C(=O)N3)c1` showed a max activity of -30.9%. `COc1ccc(C2=NC3(CCN(CC(=O)Nc4cccc(Cl)c4)CC3)NC2=O)cc1` showed a max activity of -14.8% [at 2.6 µM]. `COc1cccc(NC(=O)Nc2ccc(-c3nc(-c4cc(C)ccc4C)co3)cc2)c1` showed a max activity of 10.1% [at 0.16 µM]. In the case of `CN(C)CCO[C@@H]1CN(C(=O)Cc2ccsc2)[C@H]2CCCO[C@@H]12`, the max activity is reported as 38.7%. Work on `Cc1cccc(NC(=O)CN2CCC3(CC2)N=C(c2ccc(Cl)cc2)C(=O)N3)c1` yielded a max activity of 17.4%. In the case of `Cc1[nH]c2ccccc2c1C(=O)C(=O)NC1CC(=O)N(c2cccc(F)c2)C1` (stereo unspecified), the max activity is reported as 13.3% [at 0.35 µM]. In the case of `COc1ccc(C)cc1Nc1nc(-c2ccc(Cl)cc2)nc2ccccc12`, the max activity is reported as -11.5% [at 2.6 µM]. `Clc1ccc(-c2nc(N3CCc4ccccc43)c3ccccc3n2)cc1` showed a max activity of -11.3%. Work on `COc1ccc2c(c1)NC1(CCN(C(=O)c3ccc(C)c(C)c3)CC1)c1cccn1-2` yielded a max activity of -9.14% [at 2.6 µM]. `CCc1ccc(NC(=O)N2CCN(Cc3nc(-c4ccccc4C)oc3C)CC2)cc1` gave a max activity of 20.1% [at 0.16 µM]. Compound `Cc1oc(-c2ccccc2)nc1Cn1nnc(-c2nc(-c3ccc(F)c(Br)c3)no2)c1C` has a max activity of 9.89%. In the case of `COc1cccc(NC(=O)CN2CCC3(CC2)N=C(c2ccc(Cl)cc2)C(=O)N3)c1`, the max activity is reported as -17.6% [at 1.35 µM]. Compound `Cc1cccc(CN2CCC(CNc3nc(-c4ccc(Cl)cc4)nc4ccccc34)CC2)c1` has a max activity of -45.1% [at 0.35 µM]. `COc1ccc(-c2nc(NCC3CCN(Cc4ccc(Cl)cc4)CC3)c3ccccc3n2)cc1` showed a max activity of 14.4% [at 2.6 µM]. For `COc1ccc(-c2nc(NCc3ccc(C)cc3)c3ccccc3n2)cc1`, the max activity was -20.6% [at 5 µM]. With `COc1ccc(-c2nc(NCc3ccc(F)cc3)c3ccccc3n2)cc1` the max activity was 18.6% [at 1.35 µM]. In the case of `COc1ccc(-c2nc(NCC3CCN(Cc4ccccc4F)CC3)c3ccccc3n2)cc1`, the max activity is reported as -29.4%. Work on `CSc1ccc(-c2noc(-c3nnn(Cc4nc(-c5ccc(C)cc5)oc4C)c3C)n2)cc1` yielded a max activity of 4.87%. `COc1cc(C(=O)N2CCC3(CC2)Nc2ccc(C)c(C)c2-n2cccc23)cc(OC)c1OC` gave a max activity of 7.01% [at 0.16 µM]. Compound `COc1cccc(S(=O)(=O)N2CC[C@@H]3[C@H]2c2cc(C#Cc4cccnc4)ccc2N[C@@H]3CO)c1` has a max activity of 31.2% [at 5 µM]. Work on `Fc1cccc(-c2ccc(C3[C@H]4CNC[C@@H]3N4Cc3cncnc3)cc2)c1` (stereo partly specified) yielded a max activity of 50.5%. `O=C(C1CCOCC1)N1CC(=O)N2[C@@H](CO)[C@@H](c3ccc(C#CC4CCCCC4)cc3)[C@@H]2C1` showed a max activity of 25.9% [at 10 µM]. In the case of `Cc1cccc(-c2ccc(C3[C@H]4CNC[C@@H]3N4Cc3cccc(F)c3)cc2)c1` (stereo partly specified), the max activity is reported as 19.8%. For `N#C[C@H]1N[C@@H](CO)[C@H]1c1ccc(C#CC2CCCCC2)cc1`, the max activity was 49.7%.
